Coupling enz – qHTS Assay for Inhibitors of Fructose-1,6-bisphosphate Aldolase from Giardia Lamblia: Coupling assay counterscreen. actives 0.67% (n = 290,000). activity change, negative = inhibition, % at 58.2 µM, hits read low. AID 2472, 2010. coupling enzyme system counterscreen, AmpLite Red fluorescence; in the data active = activity change below about -30%; also: % is scaled to controls: 0 for no effect and ±100 for the full control effect
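Fluorescence at 525 nm excitation and 598 nm emission measured inhibition of the coupled detection system without aldolase. Compounds (at 57.5 uM final) were preincubated 10 min at room temperature with coupling enzyme reagent before a 20 min substrate/AmpLite Red step.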
HTT aggregate – qHTS Multiplex Assay to Identify Dual Action Probes in a Cell Model of Huntington: Aggregate Formation (GFP). actives 1.1% (n = 220,000). Potency, µM (doses to about 46.1 µM), for the others: at the highest dose activity change, negative = inhibition, hits mostly inhibitors. PC12 HttQ103-GFP aggregates, Acumen cytometry, 40 h; also: potency is read from the fitted curve at half-maximal effect; % is scaled to controls: 0 for no effect and ±100 for the full control effect; nearly all actives have a fitted effect of over 60% in size
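Read-out: GFP aggregate count by laser scanning cytometer (488 nm excitation, 500-530 nm emission, 1–25 µm objects >6 SD above background). Cells: PC12, inducible HTTex1-Q103-GFP, 100 nM tebufenozide; compounds titrated.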
VDR inh – Inhibitors of the vitamin D receptor (VDR): qHTS; actives 0.93% (n = 400,000); AID 504847, 2011; Potency, µM, without a hit: max response, negative = inhibition, most hits filed as inhibitors; Vitamin D3 receptor (Homo sapiens), P11473; VDR-SRC2-3 peptide fluorescence polarization, 2 h; also: potency is read from the fitted curve at half-maximal effect; % is scaled to controls: 0 for no effect and ±100 for the full control effect
Target sequence (P11473 whole entry, looked up): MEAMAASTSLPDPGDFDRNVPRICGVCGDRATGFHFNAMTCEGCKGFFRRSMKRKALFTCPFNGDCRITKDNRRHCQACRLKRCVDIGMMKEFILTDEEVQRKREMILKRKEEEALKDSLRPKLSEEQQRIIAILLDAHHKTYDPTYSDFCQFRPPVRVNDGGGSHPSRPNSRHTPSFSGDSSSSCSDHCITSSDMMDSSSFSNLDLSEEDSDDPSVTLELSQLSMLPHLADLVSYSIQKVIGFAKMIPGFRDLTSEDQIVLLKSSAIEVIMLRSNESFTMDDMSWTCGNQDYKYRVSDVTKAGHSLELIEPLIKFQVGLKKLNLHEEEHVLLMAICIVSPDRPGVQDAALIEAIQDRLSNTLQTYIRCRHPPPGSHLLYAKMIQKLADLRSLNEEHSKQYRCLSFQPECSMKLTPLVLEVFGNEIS
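After 23 nl compound addition and a short centrifugation, plates sat for 2 hours at ambient temperature; polarization of fluorescence then indicated loss of VDR binding to peptide SRC2-3.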
KDM4E inh – qHTS Assay for Inhibitors of Human Jumonji Domain Containing 2E (JMJD2E) | Lysine-specific demethylase 4E (Homo sapiens), B2RXH2 | JMJD2E catalytic domain, FDH-coupled NADH fluorescence (FDH is formaldehyde dehydrogenase) | Potency, µM (series often up to 57.1 µM), inactives show top-dose activity change, negative = inhibition, usual class: inhibitors | actives 1.6% (n = 230,000); active = well fitted inhibition curve with a large enough effect, not every such curve was filed as active; inconclusive = small, poorly fitted or top-dose-only effect, or another doubt; inactive = no such curve, though single readings can be large or run the other way;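 also: potency is read from the fitted curve at half-maximal effect; 0% = wells with enzyme and -100% = buffer wells without enzyme; nearly all actives have a fitted effect of over 50% in size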
HTT cytoprotect – qHTS Multiplex Assay to Identify Dual Action Probes in a Cell Model of Huntington: Cytoprotection (ATP) | PC12 HTT-Q103 induced, cytoprotection, ATP luminescence, 40 h | Potency, µM (highest dose often 56.4 µM), for inactives: cytoprotection (ATP increase), most hits filed as activators | actives 0.14% (n = 230,000); also: potency is read from the fitted curve at half-maximal effect; % of control where 0% means no effect; nearly all actives have a fitted effect of over 45% in size
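Quantitative HTS on tebufenozide-induced (100 nM) PC12 cells expressing HTTQ103 exon 1–GFP; compounds tested as a concentration series; survival measured via cellular ATP.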
GoLoco inh red – qHTS Assay for Inhibitors of RGS12 GoLoco Motif Activity (Red Fluorophore); Potency, µM (doses to about 61.6 µM), without a hit: top-dose activity, negative = inhibition, actives largely listed as inhibitors; Guanine nucleotide-binding protein G(i) subunit alpha-1 (Homo sapiens), P63096; AID 880, 2007; Gai1:RGS12 GoLoco peptide FP, rhodamine, 10 min; actives 0.44% (n = 230,000); active = well fitted inhibition curve with a large enough effect, not every such curve was filed as active; inactive = no such curve, though single readings can be large or run the other way; also: potency is read from the fitted curve at half-maximal effect; % is scaled to controls: 0 for no effect and ±100 for the full control effect; nearly all actives have a fitted effect of over 30% in size
* marks the source's active call; other numbers are inactive results; ! = not active in a repeat; [ ] = another dose, or the depositor's remark. A selection: hits, their analogues and other compounds. The true share with any hit is near 2.3%. Unless noted, calls follow the shape of the dose curve; as a rule, active = well fitted curve in the direction sought with a large enough effect; inconclusive = small, poorly fitted or top-dose-only effect, or another doubt; inactive = no such curve, though single readings can be large; an effect the other way counts as inactive or inconclusive.

Screening Cc1cc2oc(C(=O)Nc3nc(-c4ccccc4)ns3)c(C)c2cc1Cl returned VDR inh 12%.
CC1CCCCN1S(=O)(=O)c1ccc(C(=O)Nc2nnc(-c3ccccc3Cl)o2)cc1 (centres undefined) was read as Coupling enz 12, HTT aggregate inconclusive, VDR inh -8%, KDM4E inh inconclusive, HTT cytoprotect -25%[10 µM] and GoLoco inh red 11%.
Screening O=C1NC(=O)C(c2ccccc2[N+](=O)[O-])=C1Nc1ccc(O)c(Cl)c1 returned Coupling enz -6, VDR inh 45µM*!, KDM4E inh -2%, HTT cytoprotect 13µM*! and GoLoco inh red -35%.
Screening O=C1CCCCCN1Sc1ccccc1 returned Coupling enz -1, HTT aggregate -3%, VDR inh 13µM*, KDM4E inh -9% and HTT cytoprotect 19%.
`O=C(Nc1nc(=O)n(C(=O)c2cccc(C(F)(F)F)c2)s1)c1ccccc1` gave Coupling enz 1, HTT aggregate -13%[9.22 µM], VDR inh 14µM*, KDM4E inh -5%, HTT cytoprotect 16%[10 µM] and GoLoco inh red 1%.
For CC(C)NC(=O)[C@H]1C[C@@H]1[C@H](NC(=O)OCc1ccccc1)c1ccccc1 the results were Coupling enz 6, KDM4E inh 2%, HTT cytoprotect -6% and GoLoco inh red 2%.
COc1ccc(C(C[N+](=O)[O-])c2c(C)cc3ccccn23)cc1 (centres undefined) was read as Coupling enz -1, HTT aggregate inconclusive, VDR inh 7%, KDM4E inh inconclusive, HTT cytoprotect -5%[10 µM] and GoLoco inh red 8%.
Screening COc1ccc(NC(=O)C(Cl)=C(Cl)Cl)cn1 returned Coupling enz -2, HTT aggregate inconclusive, VDR inh -20%, KDM4E inh -2%, HTT cytoprotect -9%[10 µM] and GoLoco inh red 5%.
O=C(CN1CCN(c2ccc(O)cc2)CC1)Nc1cc([N+](=O)[O-])ccc1Cl was read as Coupling enz -1, HTT aggregate 4%, VDR inh 6%, KDM4E inh 14µM*, HTT cytoprotect 1%[10 µM] and GoLoco inh red -19%.
Screening COc1ccc(/C=C/c2cc(OC)c(OC)cc2CC[N+](C)(C)C)cc1 returned Coupling enz 2, VDR inh -15%, KDM4E inh inconclusive, HTT cytoprotect -39% and GoLoco inh red 2%.
For COc1ccccc1NC(=O)CCCCCN1C(=O)c2cccc([N+](=O)[O-])c2C1=O the results were Coupling enz 2 and VDR inh -12%.
Screening COc1cc(C2C(c3ccccc3)C(c3cc(OC)cc(=O)o3)C2c2ccccc2)oc(=O)c1 (centres undefined) returned VDR inh -7%.
Screening CCCCCCCn1c2c(c(=N)c3c1CCC3)CCCC2 returned Coupling enz 0, VDR inh -6%, KDM4E inh 3.5µM* and GoLoco inh red 8%.
For Cc1ccc(/C(C#N)=C\c2ccc(N3CCOCC3)o2)cc1 the results were Coupling enz -25, HTT aggregate -5%[9.22 µM], VDR inh inconclusive, KDM4E inh 16µM*, HTT cytoprotect 17%[10 µM] and GoLoco inh red -22%.
For COc1cnc(-c2ccccn2)nc1NC(C)C the results were Coupling enz -36*, HTT aggregate -20%, VDR inh -11%, KDM4E inh -117%, HTT cytoprotect -138% and GoLoco inh red 4%.
For C[N+]1(C)CC[C@@H](OC(=O)[C@@](O)(c2ccccc2)C2CCCC2)C1 the results were Coupling enz 4, VDR inh 7%, KDM4E inh 1%[25.5 µM], HTT cytoprotect inconclusive and GoLoco inh red 5%[21.6 µM].
